Measurements reported in PubChem BioAssay AID1159580 (chemical genetic matrix, 2015).
About 2,000 (36%) of roughly 5,500 compounds were called active. Another 18% or so got no clear call; they are omitted. The list shows a part of the results. A number with no mark means an inactive call. No stated cut-off is given here; in the data, active means normalized growth mostly below about 0.91 (no sharp cut-off); inconclusive means no clear call, values can overlap the other calls; inactive means mostly above about 0.92.

Assay: chemical genetic growth profiling, strain panel (AID 1159580);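 further: tested at 20 µM; growth read once vehicle control cultures reached saturation at 30 °C; 1 = growth at the plate median or of vehicle wells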
Conditions: S. cerevisiae deletion strains, growth OD

SMILES: COC(=O)c1cc(=O)c(O)c2c(O)c(O)ccc2c1
- normalized growth (locus YJR043C, strain POL32, stronger effect = lower value): 0.709 (active)
- normalized growth (locus YJR066W, strain TOR1, stronger effect = lower value): 0.556 (active)
- normalized growth (locus YKL009W, strain mrt4, stronger effect = lower value): 0.773 (active)
- normalized growth (locus YKL068W, stronger effect = lower value): 0.808 (active)
- normalized growth (locus YKL085W, strain MDH1 (second series), stronger effect = lower value): 0.793 (active)
- normalized growth (locus YKL085W, strain MDH1, stronger effect = lower value): 0.793 (active)
- normalized growth (locus YKL160W, strain elf1, stronger effect = lower value): 1.01
- normalized growth (locus YKL190W, strain CNB1, stronger effect = lower value): 0.593 (active)
- normalized growth (locus YKR001C, strain vps1, stronger effect = lower value): 0.764 (active)
- normalized growth (locus YKR026C, strain gcn3, stronger effect = lower value): 0.961
- normalized growth (locus YKR091W, strain srl3, stronger effect = lower value): 0.994
- normalized growth (locus YLL001W, strain dnm1, stronger effect = lower value): 0.99
- normalized growth (locus YLL026W, stronger effect = lower value): 0.994
- normalized growth (locus YLL041C, strain sdh2, stronger effect = lower value): 0.999
- normalized growth (locus YLR027C, strain aat2, stronger effect = lower value): 0.996
- normalized growth (locus YLR039C, strain RIC1, stronger effect = lower value): 0.354 (active)
- normalized growth (locus YLR058C, strain SHM2, stronger effect = lower value): 0.696 (active)
- normalized growth (locus YLR102C, strain apc9, stronger effect = lower value): 0.966
- normalized growth (locus YLR113W, strain HOG1, stronger effect = lower value): 0.795 (active)
- normalized growth (locus YLR221C, strain rsa3, stronger effect = lower value): 0.97
- normalized growth (locus YLR258W, strain gsy2, stronger effect = lower value): 0.996
- normalized growth (locus YLR262C, strain YPT6 (second series), stronger effect = lower value): 0.847 (active)
- normalized growth (locus YLR268W, strain sec22, stronger effect = lower value): 0.707 (active)
- normalized growth (locus YLR320W, strain mms22, stronger effect = lower value): 0.984
- normalized growth (locus YLR342W, strain FKS1 (second series), stronger effect = lower value): 0.569 (active)
- normalized growth (locus YLR342W, strain FKS1, stronger effect = lower value): 0.978
- normalized growth (locus YLR357W, strain rsc2, stronger effect = lower value): 0.925
- normalized growth (locus YLR370C, strain arc18, stronger effect = lower value): 0.999
- normalized growth (locus YLR371W, strain rom2, stronger effect = lower value): 0.781 (active)
- normalized growth (locus YLR384C, strain iki3, stronger effect = lower value): 0.995
- normalized growth (locus YLR418C, strain cdc73, stronger effect = lower value): 0.629 (active)
- normalized growth (locus YML016C, strain PPZ1, stronger effect = lower value): 0.771 (active)
- normalized growth (locus YML032C, strain rad52, stronger effect = lower value): 0.73 (active)
- normalized growth (locus YML120C, strain ndi1, stronger effect = lower value): 0.997
- normalized growth (locus YML124C, strain tub3, stronger effect = lower value): 0.952
- normalized growth (locus YMR058W, strain fet3, stronger effect = lower value): 0.89 (active)
- normalized growth (locus YMR078C, strain ctf18, stronger effect = lower value): 0.943
- normalized growth (locus YMR125W, strain sto1, stronger effect = lower value): 0.989
- normalized growth (locus YMR129W, stronger effect = lower value): 0.988
- normalized growth (locus YMR205C, strain PFK2, stronger effect = lower value): 0.987
- normalized growth (locus YMR223W, strain ubp8, stronger effect = lower value): 0.818 (active)
- normalized growth (locus YMR231W, strain pep5, stronger effect = lower value): 0.995
- normalized growth (locus YMR263W, strain SAP30, stronger effect = lower value): 0.882 (active)
- normalized growth (locus YMR307W, strain GAS1, stronger effect = lower value): 0.477 (active)
- normalized growth (locus YNL067W, strain RPL9B, stronger effect = lower value): 0.745 (active)
- normalized growth (locus YNL071W, strain lat1, stronger effect = lower value): 1.02
- normalized growth (locus YNL153C, strain GIM3, stronger effect = lower value): 0.841 (active)
- normalized growth (locus YNL183C, strain NPR1, stronger effect = lower value): 0.643 (active)
- normalized growth (locus YNL209W, strain ssb2, stronger effect = lower value): 0.99
- normalized growth (locus YNL233W, strain BNI4, stronger effect = lower value): 0.678 (active)
- normalized growth (locus YNL248C, strain rpa49, stronger effect = lower value): 0.99
- normalized growth (locus YNL250W, strain rad50, stronger effect = lower value): 0.62 (active)
- normalized growth (locus YNL271C, strain bni1, stronger effect = lower value): 0.731 (active)
- normalized growth (locus YNL298W, strain CLA4, stronger effect = lower value): 0.725 (active)
- normalized growth (locus YNL307C, strain MCK1, stronger effect = lower value): 0.953
- normalized growth (locus YNL322C, strain KRE1 (second series), stronger effect = lower value): 0.967
- normalized growth (locus YNL322C, strain KRE1, stronger effect = lower value): 0.638 (active)
- normalized growth (locus YNR049C, strain mso1, stronger effect = lower value): 0.998
- normalized growth (locus YNR052C, strain pop2, stronger effect = lower value): 0.7 (active)
- normalized growth (locus YOL006C, strain TOP1, stronger effect = lower value): 0.326 (active)
- normalized growth (locus YOL012C, strain htz1): 0.795
- normalized growth (locus YOL147C, strain pex11, stronger effect = lower value): 0.91 (active)
- normalized growth (locus YOR001W, strain rrp6, stronger effect = lower value): 0.985
- normalized growth (locus YOR061W, strain CKA2, stronger effect = lower value): 0.664 (active)
- normalized growth (locus YOR069W, strain VPS5, stronger effect = lower value): 0.796 (active)
- normalized growth (locus YOR070C, strain gyp1, stronger effect = lower value): 0.995
- normalized growth (locus YOR080W, strain dia2, stronger effect = lower value): 0.983
- normalized growth (locus YOR083W, strain WHI5, stronger effect = lower value): 1
- normalized growth (locus YOR106W, strain vam3, stronger effect = lower value): 0.966
- normalized growth (locus YOR136W, strain idh2, stronger effect = lower value): 0.869 (active)
- normalized growth (locus YOR144C, strain elg1, stronger effect = lower value): 0.822 (active)
- normalized growth (locus YOR184W, strain ser1, stronger effect = lower value): 0.801 (active)
- normalized growth (locus YOR231W, strain MKK1, stronger effect = lower value): 0.672 (active)
- normalized growth (locus YOR265W, strain rbl2, stronger effect = lower value): 0.994
- normalized growth (locus YOR270C, strain vph1, stronger effect = lower value): 1.04
- normalized growth (locus YOR290C, strain snf2, stronger effect = lower value): 0.94
- normalized growth (locus YOR316C, strain cot1, stronger effect = lower value): 0.952
- normalized growth (locus YPL051W, strain arl3, stronger effect = lower value): 0.982
- normalized growth (locus YPL078C, strain atp4, stronger effect = lower value): 1.02
- normalized growth (locus YPL106C, strain sse1, stronger effect = lower value): 0.965
- normalized growth (locus YPL240C, strain hsp82, stronger effect = lower value): 0.978
- normalized growth (locus YPL241C, strain CIN2, stronger effect = lower value): 0.943
- normalized growth (locus YPL256C, strain CLN2, stronger effect = lower value): 0.787 (active)
- normalized growth (locus YPR119W, strain clb2, stronger effect = lower value): 0.94
- normalized growth (locus YPR141C, strain kar3, stronger effect = lower value): 0.777 (active)
- normalized growth (locus YPR163C, strain tif3, stronger effect = lower value): 0.832 (active)
- normalized growth (locus YPR167C, strain met16, stronger effect = lower value): 0.802 (active)
- normalized growth (strain wtn01, stronger effect = lower value): 0.785 (active)
